Out of some 39,000 compounds screened, about 500 (1.3%) were called active. The sample holds actives, similar compounds and a random draw of the others, so the mix is not that of the screen.
What follows are compounds tested on S. aureus RN4220 (assay: growth inhibition call (relative growth <= 0.2)). Conditions: 50 µM.

Compound | growth inhibition call
C[C@@H]1CN([C@@H](C)CO)C(=O)c2cc(NC(=O)Nc3ccc(C(F)(F)F)cc3)ccc2O[C@H]1CN(C)Cc1ccc(-c2ccccc2)cc1 | inactive
COc1ccc(NC(=O)N(C)C[C@H]2OCCCC[C@@H](C)Oc3ccc(NS(=O)(=O)c4ccc(OC)cc4)cc3C(=O)N([C@@H](C)CO)C[C@@H]2C)cc1 | inactive
COc1cc(-c2cc(=O)c3c(=O)cc(-c4ccc(O)c(OC)c4)n(CCc4ccccc4)c3s2)ccc1O | inactive
C[C@H](CO)N1C[C@H](C)[C@H](CN(C)Cc2ccc(C(=O)O)cc2)OCc2ccccc2-c2c(n(C)c3ccccc23)C1=O | active
C[C@H](CO)N1C[C@H](C)[C@@H](CN(C)C(=O)NC2CCCC2)Oc2cc(Br)ccc2S1(=O)=O | inactive
C[C@@H]1CN([C@@H](C)CO)C(=O)c2cccc(NC(=O)c3ccc(-c4nccs4)cc3)c2O[C@H]1CN(C)S(=O)(=O)c1cn(C)cn1 | inactive
C[C@H](CO)N1C[C@H](C)[C@H](CN(C)C(=O)Nc2ccc3c(c2)OCO3)Oc2ncc(-c3cncnc3)cc2C1=O | inactive
CN1CCN(c2cc3c(cc2F)c(=O)c(C(=O)O)cn3-c2ccc(F)cc2)CC1.Cl | active
COc1ccc(-c2ccc3c(c2)O[C@H](CN(C)CC2CCOCC2)[C@@H](C)CN([C@H](C)CO)S3(=O)=O)cc1 | inactive
C[C@@H]1CN([C@H](C)CO)C(=O)c2cc(-c3ccncc3)cnc2O[C@H]1CN(C)C(=O)Nc1ccc2c(c1)OCO2 | inactive
CC1(C)S[C@@H]2[C@H](NC(=O)[C@H](N)c3ccc(O)cc3)C(=O)N2[C@H]1C(=O)O | active
C[C@@H]1CN([C@H](C)CO)C(=O)c2cc(NC(=O)c3ccncc3)ccc2O[C@@H]1CN(C)Cc1ccc(C(=O)O)cc1 | inactive
CC1(C)C(C(=O)O)N2C(=O)CC2S1(=O)=O (stereo not given) | inactive
C[C@H]1CN([C@@H](C)CO)C(=O)c2cccc(NC(=O)Nc3ccc(C(F)(F)F)cc3)c2O[C@H]1CN(C)C(=O)Nc1ccccc1 | active
CC(C)NC(=O)NCC[C@H]1CC[C@H](NC(=O)CN(C)C)[C@@H](CO)O1 | inactive
CS(=O)(=O)NCc1cnc2n1CCN(C(=O)[C@H]1CCOC1)CC2 | inactive
C[C@H](CO)N1C[C@H](C)[C@H](CN(C)S(C)(=O)=O)Oc2ccc(NC(=O)Nc3ccc(F)cc3)cc2C1=O | inactive
C[C@H](CO)N1C[C@H](C)[C@H](CN(C)C(=O)Nc2ccc(C(F)(F)F)cc2)Oc2c(NC(=O)Nc3ccccc3)cccc2C1=O | inactive
COc1ccc2[nH]c(=O)[nH]c(=O)c2c1 | active
COc1cc(C=Cc2ccc(O)cc2)cc(OC)c1 | active
CN(C)CC#Cc1ccc([C@H]2[C@@H](CO)N3CCCCN(C(=O)CN(C)C)C[C@@H]23)cc1 | inactive
O=C(N[C@@H](c1ccc(-c2ccccc2)cc1)c1cnccn1)C1CCN(CCOc2ccc(F)cc2)CC1 | active
C[C@H](CO)N1C[C@H](C)[C@H](CN(C)Cc2ccc3c(c2)OCO3)Oc2c(NC(=O)C3CC3)cccc2C1=O | inactive
COc1ccc(S(=O)(=O)Nc2ccc3c(c2)C(=O)N([C@@H](C)CO)C[C@H](C)[C@@H](CN(C)S(C)(=O)=O)OCCCC[C@@H](C)O3)cc1 | inactive
C[C@H](CO)N1C[C@H](C)[C@H](CN(C)S(C)(=O)=O)Oc2ccc(NC(=O)Cn3cnnn3)cc2C1=O | inactive

Compound | growth inhibition call
CNC(CC(C)C)C(=O)NC1C(=O)NC(CC(N)=O)C(=O)NC2C(=O)NC3C(=O)NC(C(=O)NC(C(=O)O)c4cc(O)cc(O)c4-c4cc3ccc4O)C(O)c3ccc(c(Cl)c3)Oc3cc2cc(c3OC2OC(CO)C(O)C(O)C2OC2CC(C)(N)C(O)C(C)O2)Oc2ccc(cc2Cl)C1O.Cl (stereo not given) | active
CNC[C@@H]1Oc2cc(C#CCN(C)C)ccc2S(=O)(=O)N([C@@H](C)CO)C[C@@H]1C | inactive
C[C@H](CO)N1C[C@H](C)[C@H](CN(C)S(=O)(=O)c2ccccc2)Oc2ccc(NS(C)(=O)=O)cc2C1=O | inactive
CC(=O)N(C)C[C@@H]1Oc2ncc(C#CC(C)(C)O)cc2C(=O)N([C@@H](C)CO)C[C@@H]1C | inactive
CCCN(C)C[C@H]1OCCCC[C@@H](C)Oc2ccc(NC(=O)Nc3ccc(OC)cc3)cc2C(=O)N([C@H](C)CO)C[C@@H]1C | inactive
C[C@@H]1CN([C@H](C)CO)C(=O)c2cccc(NC(=O)Nc3ccc(C(F)(F)F)cc3)c2O[C@H]1CN(C)C(=O)Nc1ccccc1 | inactive
CN(C)CCCNC(=O)C[C@H]1CC[C@H]2[C@@H](COC[C@@H](O)CN2S(=O)(=O)c2ccc(F)cc2)O1 | inactive
C[C@@H]1CN([C@H](C)CO)C(=O)c2cccc(NC(=O)c3ccc(-c4nccs4)cc3)c2O[C@@H]1CN(C)C(=O)Nc1ccc2c(c1)OCO2 | inactive
Cc1cn2nc([C@@H]3CCCCN3C(=O)c3cc(Cl)ccc3NS(C)(=O)=O)cc2nc1N1CC[C@H](N)C1 | inactive
COc1cccc(S(=O)(=O)Nc2ccc3c(c2)[C@@H]2C[C@@H](CC(=O)NC4CCCCC4)O[C@@H](CO)[C@@H]2O3)c1 | inactive
C[C@@H]1CN([C@@H](C)CO)C(=O)Cc2cc(NS(=O)(=O)c3ccc(Cl)cc3)ccc2O[C@@H]1CN(C)C(=O)Nc1ccc(C(F)(F)F)cc1 | inactive
N[C@@H]1CC[C@@H](c2ccc(Cl)c(Cl)c2)c2ccccc21 | active
C[C@@H]1CCCCO[C@@H](CN(C)C(=O)c2ccncc2)[C@H](C)CN([C@H](C)CO)C(=O)c2cc(NC(=O)C3CCCCC3)ccc2O1 | inactive
C[C@H](O)C#Cc1ccc2c(c1)O[C@H](CN(C)C(=O)c1ccccc1)[C@H](C)CN([C@H](C)CO)S2(=O)=O | inactive
C[C@@H]1CCCCO[C@@H](CN(C)S(=O)(=O)c2cn(C)cn2)[C@@H](C)CN([C@H](C)CO)C(=O)c2cc(NS(=O)(=O)c3cn(C)cn3)ccc2O1 | inactive
CCCNC(=O)C[C@H]1CC[C@H]2[C@@H](COc3ccc(NC(=O)c4ccc5c(c4)OCO5)cc3C(=O)N2C)O1 | inactive
C[C@@H]1CN([C@H](C)CO)C(=O)c2c(c3ccccc3n2C)-c2ccccc2CO[C@H]1CN(C)S(C)(=O)=O | inactive
COCC(=O)N(C)C[C@H]1Oc2cc(C#Cc3cccnc3)ccc2S(=O)(=O)N([C@@H](C)CO)C[C@@H]1C | inactive
CC1(C)SC2C(NC(=O)C(NC(=O)N3CCNC3=O)c3ccccc3)C(=O)N2C1C(=O)[O-].[Na+] (stereo not given) | active
Cc1ccc(S(=O)(=O)N(C)C[C@@H]2Oc3c(NC(=O)c4cnccn4)cccc3C(=O)N([C@@H](C)CO)C[C@H]2C)cc1 | inactive
Cc1noc(C)c1NC(=O)Nc1cccc2c1O[C@@H](CN(C)C(=O)Nc1ccc(C(F)(F)F)cc1)[C@H](C)CN([C@@H](C)CO)C2=O | active
C=CCOC(=O)O[C@H]1[C@@H](OC)O[C@H](COC(=O)NCCCCCC(=O)NO)[C@@H](OC(=O)[C@H](CC=C)Cc2cccc(Br)c2)[C@@H]1OC(=O)[C@H](CC=C)Cc1ccccc1 | inactive
CC(=O)N1c2ccccc2C2=NNC(=S)N[C@]21O | inactive
COCC#Cc1ccc2c(c1)O[C@@H](CN(C)S(=O)(=O)c1ccc(OC)cc1)[C@@H](C)CN([C@H](C)CO)S2(=O)=O | inactive
CN1C(=O)c2cc(NC(=O)Nc3ccccc3F)ccc2OC[C@@H]2O[C@@H](CC(=O)NCc3ccc(-c4ccccc4)cc3)CC[C@H]21 | inactive

— the antibiotic and cytotoxicity screens of Wong et al. (2023)
